Assay results: ChEMBL document CHEMBL3988442, “University of Dundee, Small-Polar-MMV Screening Library” (2021)
The whole screen tested about 38,000 compounds, of which about 1,200 (3.2%) showed an effect of 50% or more. The median lay at about -58%. This is one part of a sample in which strong results are shown more often than they occur.

These molecules were tested on Plasmodium falciparum (assay: Calibr Malaria Delayed Death Assay SOP). Settings: concentration 4.99e-06 (unit not given; other assays of the set use mol/L).
Format: functional, organism-based
Parameters: scale not given: in the data most compounds retested in dose-response had high values
With `COc1cccc(CN2CCC3(CC2)CCN(c2ncc(F)cn2)C3)c1.O=C(O)C(F)(F)F` the “Percent Effect” value was -115%. `CC1CC(=O)c2cc(C(=O)N3CCc4ccccc43)c(=O)[nH]c2C1` (stereo not given) was tested, and the “Percent Effect” value was -103.7%. For `COCCN1CCN(CCCS(C)(=O)=O)CC1C` (stereo not given), the “Percent Effect” value was -45.99%. With `O=C(CCCn1cnc2ccccc2c1=O)Nc1nc[nH]n1` the “Percent Effect” value was -6.042%. In the case of `Cc1nnc(C(NS(=O)(=O)c2cc(F)c(C)cc2F)C(C)C)[nH]1` (stereo not given), the “Percent Effect” value is reported as -26.37%. For `O=S1(=O)c2ccccc2OCC2(CCN(CCO)CC2)CN1CC1CC1`, the “Percent Effect” value was 76.86%. For `CC(C)Cn1c(=O)n(CCn2cc(Cl)cn2)c2cc(C(=O)O)cnc21`, the “Percent Effect” value was -13.68%. For `O=S(=O)(C1CC1)N1CC[C@H](OCC2CC2)[C@@H]1Cc1ccncc1`, the “Percent Effect” value was -74.15%. With `Fc1ccccc1Sc1ccccc1CNC1=NCCN1.I` the “Percent Effect” value was 76.79%. In the case of `CN(CCCc1cc(-c2ccc(F)cc2)n[nH]1)C(=O)CCn1cncn1`, the “Percent Effect” value is reported as -232.6%. With `CN(Cc1ccco1)[C@@H]1CN(Cc2nccs2)C[C@@H]2CCCO[C@@H]21.O=C(O)C(F)(F)F.O=C(O)C(F)(F)F` the “Percent Effect” value was 29.14%. For `CCC[C@H]1CN(S(=O)(=O)c2cc(C)ccc2F)C[C@@H]1N`, the “Percent Effect” value was 52.25%. With `Cc1ccc(O)c(CNC2CCc3nc(C)nn3C2)n1` (stereo not given) the “Percent Effect” value was -50.72%. For `FC(F)(F)C1CN(Cc2cccc(OCc3ccccn3)c2)CCO1` (stereo not given), the “Percent Effect” value was -40.76%. With `Cc1ccccc1CC1(C(=O)O)CCCN(c2ncnc3[nH]ccc23)C1` (stereo not given) the “Percent Effect” value was -4.529%. `N[C@@H](C(=O)N1CCN(c2ccccc2Cl)C(=O)C1)c1ccccc1` was tested, and the “Percent Effect” value was -16.48%. With `O=C(NC[C@H]1OC[C@@H]2CN(Cc3ccco3)CC[C@@H]21)c1cscn1.O=C(O)C(F)(F)F` the “Percent Effect” value was -201.4%. `CO[C@H]1CCN(c2ncccn2)[C@H]1Cc1ccccc1` was tested, and the “Percent Effect” value was -101.2%. `CC(C)c1cc(NC(=O)c2ccncc2)[nH]n1` was tested, and the “Percent Effect” value was -141%. In the case of `CC(=O)NCCNC(=O)C(c1ccccc1C)N(C)C` (stereo not given), the “Percent Effect” value is reported as -142.6%. `Cc1nn(C)c(N(C)C)c1CNC1CCOc2c(F)cccc21` (stereo not given) was tested, and the “Percent Effect” value was -94.95%. `CC(NCCCc1cnn(C)c1)c1ccc(Cl)s1` (stereo not given) was tested, and the “Percent Effect” value was 14.15%. With `O=C(O)C(F)(F)F.c1cnc(N2CCCC3(CCN(CC4CCOC4)CC3)C2)nc1` (stereo not given) the “Percent Effect” value was 55.15%. `COCC(=O)N1CCC2(CCN(Cc3ccc(C)cc3)CC2)CC1.O=C(O)C(F)(F)F` was tested, and the “Percent Effect” value was -23.78%. For `CNS(=O)(=O)c1cccc(C(C)NCc2ccc(C)c(C)c2)c1` (stereo not given), the “Percent Effect” value was 61.29%. For `CC(C)N(CCNC(=O)c1[nH]nc2ccc(I)cc12)C(C)C`, the “Percent Effect” value was 86.77%. In the case of `CO[C@H]1CCN(Cc2nccs2)C[C@@H]1Cc1ccccc1`, the “Percent Effect” value is reported as -31.89%. For `O=C(Cc1csc(-c2ccco2)n1)N1CCCC1Cn1cccn1` (stereo not given), the “Percent Effect” value was -188.1%. `Cn1ccnc1CN1CCCN(C(=O)c2ccc3cc[nH]c3c2)CC1` was tested, and the “Percent Effect” value was -18.34%. `Cc1cccc(N2CCCC3(C2)CN(c2nncs2)CCO3)c1` (stereo not given) was tested, and the “Percent Effect” value was -92.55%. `CCc1nnc(SCc2cc(=O)n3c4c(sc3n2)CCCC4)[nH]1` was tested, and the “Percent Effect” value was -134.4%. `COc1cc(C(C)=O)ccc1OCCNCc1ccco1.Cl` was tested, and the “Percent Effect” value was -1.065%. With `COc1ccc(OC)c(NC(=O)c2cc3c([nH]c2=O)CCCC3=O)c1` the “Percent Effect” value was -53.3%. In the case of `O=C(O)C(F)(F)F.O=C(c1ccoc1)N1CCOCC2(CCN(C3CCOCC3)C2)C1` (stereo not given), the “Percent Effect” value is reported as -39.42%. For `Cc1noc(Cl)c1CCC(=O)N1CCc2sccc2C1`, the “Percent Effect” value was 53%. `CS(=O)(=O)CCOc1nc(-c2ccccc2Cl)no1` was tested, and the “Percent Effect” value was -35.46%. With `c1cnn(CCNCc2cnc(N3CCOCC3)nc2)c1` the “Percent Effect” value was -160.5%. `N#Cc1ccc(OCC(O)CN2CCc3cncnc3C2)cc1` (stereo not given) was tested, and the “Percent Effect” value was -94.24%. In the case of `O=c1[nH]cccc1-c1nccc(C2(c3ccccc3Cl)CCNCC2)n1`, the “Percent Effect” value is reported as -5.024%. With `CCn1ccc(-c2cc(C(=O)O)n3ncc(Cl)c3n2)n1` the “Percent Effect” value was -63.4%. With `O=c1cc2c(nn1CN1CCSCC1)CCC2` the “Percent Effect” value was -0.0745%. With `CC(C)(C)CC(=O)Nc1cnn(-c2ccccc2S(C)(=O)=O)c1` the “Percent Effect” value was -5.765%. In the case of `COc1nn(C)c2c1CCCN(C(=O)c1ccc3ccccc3n1)C2.O=C(O)C(F)(F)F`, the “Percent Effect” value is reported as -93.98%. `CC(C)c1nnc(CN(C)Cc2ccccc2-c2ccccc2)o1` was tested, and the “Percent Effect” value was -137.8%. For `COc1c[nH]c(C(=O)N2CCN(c3ccccc3)CC2)cc1=O`, the “Percent Effect” value was -92.19%. For `COCCCNC(=O)c1ccn(-c2ccc3ccccn23)n1`, the “Percent Effect” value was -7.182%. In the case of `Cc1cc(C(=O)NCc2cccnc2N2CCCC(O)C2)c(C)o1` (stereo not given), the “Percent Effect” value is reported as -87.63%. In the case of `O=C(O)C1(O)CCN(c2ccc3cccc(Cl)c3n2)CC1`, the “Percent Effect” value is reported as -181.1%. For `COc1ncc(C(=O)N2CCC(c3nc(C)n4ccsc34)CC2)cn1`, the “Percent Effect” value was -121.9%. `CCC[C@H]1CN(C(=O)c2ccc3[nH]c(CO)nc3c2)C[C@@H]1N` was tested, and the “Percent Effect” value was -26.19%. For `Cc1nc2c(c(N3CCC(CCn4cccn4)CC3)n1)CCNCC2`, the “Percent Effect” value was 39.53%. In the case of `COc1c(CNC2CCc3cc(Cl)ccc32)c(C)nn1C` (stereo not given), the “Percent Effect” value is reported as 17.62%. `Cc1c(CNC2CCN(c3ccccc3OC(F)F)C2)cnn1C` (stereo not given) was tested, and the “Percent Effect” value was 69.48%. For `Cc1ccc(CN2Cc3nccn3CC(Cn3cccn3)C2)s1.O=C(O)C(F)(F)F` (stereo not given), the “Percent Effect” value was -33.05%. With `O=C(c1ccnc(N2CCOC(C(F)(F)F)C2)c1)N1CCCC1` (stereo not given) the “Percent Effect” value was -34.44%. With `COc1ccc(Cn2cc(C(=O)N(C)Cc3ccon3)nn2)cc1` the “Percent Effect” value was -118.5%. With `Cc1nc2c(c(NCc3ccc(-c4ccccn4)s3)n1)CCNCC2` the “Percent Effect” value was 73.48%. In the case of `Cc1nc2cc(NCc3cnn(C)c3)ccc2n1C`, the “Percent Effect” value is reported as -142.2%. With `CCOC(=O)CN(C)Cc1cnc(C)s1` the “Percent Effect” value was -144.9%. With `CNS(=O)(=O)c1cccc(C(C)NCc2ccc(C)o2)c1` (stereo not given) the “Percent Effect” value was 21.13%. With `Cc1nc(C2CCCNC2)cc(N(C)CCc2cn[nH]c2)n1` (stereo not given) the “Percent Effect” value was -154.6%. With `OC1CCN(c2ccnc(NCCc3ccccc3Cl)n2)CC1` the “Percent Effect” value was -52.91%. For `Cc1cc(NC(=O)CN2CCCCC2Cn2nc(C)nc2C)on1` (stereo not given), the “Percent Effect” value was -33.53%. `O=C(O)Cn1nc(C2CC2)c2c(-c3cccs3)ccnc21` was tested, and the “Percent Effect” value was -11.75%. In the case of `CCC(CNC1CCN(C(=O)N(C)C)CC1)Oc1ccccc1C` (stereo not given), the “Percent Effect” value is reported as 72.22%.
